Measurements as given in PubChem BioAssay (NCATS).
Inconclusive results are not listed. The source made the active and inactive calls. The call rests on the fitted dose curve; in most records, active means well fitted curve in the direction sought with a large enough effect; inconclusive means small, poorly fitted or top-dose-only effect, or another doubt; inactive means no such curve, though single readings can be large; an effect the other way counts as inactive or inconclusive.

Legend:
[1] = HPAF-II 18hr Apoptosis Induction qHTS against the NCATS CANVASS Library (AID 1347360); conditions: HPAF-II caspase-3/7 luminescence; series mostly up to 91.4 µM
In short: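 Caspase-Glo 3/7 luminescence (DEVD substrate) after 15 min RT; HPAF-II, 500 cells/well, 18 h compound exposure at 37 degrees C, qHTS series; doxorubicin control 0.1nM - 4uM.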

[2] = HEK293 12hr Apoptosis Induction qHTS against the NCATS CANVASS Library (AID 1347361); conditions: HEK293 caspase-3/7 Caspase-Glo luminescence; series mostly up to 91.4 µM
In short: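 500 HEK293 cells/well; cpds pin-transferred, 11-pt conc series; 12 h, 37 degrees C/5% CO2; Caspase-Glo 3/7 added, 15 min RT dark; luminescence.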

[3] = system: NAD(P)H diaphorase (Clostridium kluyveri); assay: Diaphorse counterscreen qHTS: Assay Interference Panel against the NCATS CANVASS Library (AID 1347362); conditions: Diaphorase enzyme, resazurin to resorufin fluorescence; series mostly up to 114 µM
In short: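 Clostridium kluyveri diaphorase in PBS with 0.01% Tween-20 was preincubated 15 min at room temperature in the dark with compounds (11-point series). Resorufin fluorescence (ex 525/20, em 598/25) was read 5 min after adding resazurin/NADH.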

[4] = biological target: Luciferin 4-monooxygenase (Photinus pyralis) (UniProt P08659); assay: Firefly luciferase counterscreen qHTS: Assay Interference Panel against the NCATS CANVASS Library (AID 1347363); conditions: purified firefly luciferase, luminescence inhibition, 5 min; series mostly up to 114 µM
Luciferin 4-monooxygenase (Photinus pyralis), sequence (P08659 whole entry, looked up): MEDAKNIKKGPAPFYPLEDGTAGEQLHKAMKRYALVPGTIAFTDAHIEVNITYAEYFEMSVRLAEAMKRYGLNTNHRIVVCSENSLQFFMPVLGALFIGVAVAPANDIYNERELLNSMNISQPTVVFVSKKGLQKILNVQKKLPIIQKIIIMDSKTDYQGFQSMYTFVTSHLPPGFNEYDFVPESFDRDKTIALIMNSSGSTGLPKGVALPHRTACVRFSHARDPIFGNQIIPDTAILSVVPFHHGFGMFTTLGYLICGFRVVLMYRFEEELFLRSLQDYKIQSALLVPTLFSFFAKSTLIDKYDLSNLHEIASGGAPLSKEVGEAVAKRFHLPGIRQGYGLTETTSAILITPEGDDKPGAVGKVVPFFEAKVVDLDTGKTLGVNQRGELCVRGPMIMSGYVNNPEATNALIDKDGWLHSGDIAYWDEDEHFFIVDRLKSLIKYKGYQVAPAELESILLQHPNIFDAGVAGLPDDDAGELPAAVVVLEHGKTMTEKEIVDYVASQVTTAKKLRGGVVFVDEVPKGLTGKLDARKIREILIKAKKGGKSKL
In short: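 Purified P. pyralis luciferase was added to compounds (11-point series) preincubated 15 min at room temperature with substrate containing 0.013 mM D-luciferin and 0.013 mM ATP; luminescence was read after 5 min.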

[5] = KB-3-1 Cancer Cell Toxicity qHTS against the NCATS CANVASS Library (AID 1347366); conditions: KB-3-1 viability, CellTiter-Glo luminescence, 72 h; series mostly up to 91.4 µM
In short: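 500 KB-3-1 cells/well; compounds pin-transferred, 11-pnt series; 72 hr, 37C/5% CO2; CellTiter-Glo, 10 min RT; luminescence read-out.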

[6] = qHTS for ATAD5 Agonist screened against the NCATS CANVASS Library (AID 1347367); conditions: HEK293T ATAD5-luciferase reporter, luminescence, 16 h; series mostly up to 91.4 µM
In short: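 Luminescence read-out: ATAD5-driven luciferase in stably transfected HEK 293T cells, which rises post-transcriptionally with DNA damage. Cells were exposed 16hr at 37C to test compound; a CellTiter-Fluor fluorescence read (1hr) measured viability first.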

[7] = G06 Cancer Cell Toxicity qHTS against the NCATS CANVASS Library (AID 1347368); conditions: G06 dog glioma cells, viability ATP luminescence, 72 h; series mostly up to 91.4 µM
In short: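 Cells were plated at 500 per well, then compounds were added over an 11-point range. After 72 hr at 37C, CellTiterGlo was added and luminescence measured as ATP content.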

[8] = qHTS for ATAD5 Antagonist screened against the NCATS CANVASS Library (AID 1347370); conditions: HEK293T-ATAD5-luc, 5-FUrd stimulated, luminescence, 16 h; series mostly up to 91.4 µM
In short: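 Compounds (11-point) co-dosed with 10 µM 5-FUrd for 16 h at 37 °C onto HEK293T-ATAD5 luciferase reporter cells. Viability measured by CellTiter-Fluor fluorescence, then ATAD5 reporter signal by luminescence.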

[9] = J3T Cancer Cell Toxicity qHTS against the NCATS CANVASS Library (AID 1347371); conditions: J3T dog glioma viability, ATP luminescence, 72 h; at 91.4 µM (top of the series)
In short: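 Luminescence from CellTiterGlo, reporting cellular ATP, serves as the viability measure after 72 hr compound treatment of J3T canine glioma cells seeded at 500 cells/well.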

[10] = biological target: Nuclear receptor subfamily 1 group I member 3 (Homo sapiens) (UniProt Q14994); assay: qHTS for Constitutive Androstane Receptor (CAR) Antagonist screened against the NCATS CANVASS Library (AID 1347372); conditions: HepG2-hCAR-CYP2B6 luciferase, CITCO-stimulated antagonist mode; series mostly up to 91.4 µM
Nuclear receptor subfamily 1 group I member 3 (Homo sapiens), sequence (Q14994 whole entry, looked up): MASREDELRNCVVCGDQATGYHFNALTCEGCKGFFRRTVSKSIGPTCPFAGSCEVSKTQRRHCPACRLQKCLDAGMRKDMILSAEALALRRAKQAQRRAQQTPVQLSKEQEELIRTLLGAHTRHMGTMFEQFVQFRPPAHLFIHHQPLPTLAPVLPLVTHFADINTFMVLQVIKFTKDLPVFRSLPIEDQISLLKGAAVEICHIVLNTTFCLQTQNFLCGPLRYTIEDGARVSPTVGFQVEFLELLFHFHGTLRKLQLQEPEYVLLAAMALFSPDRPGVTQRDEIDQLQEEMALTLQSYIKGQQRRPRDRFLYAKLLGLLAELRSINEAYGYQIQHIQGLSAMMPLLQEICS
In short: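 Cells were seeded and left 4hr to attach, then received compound at 11 concentrations and 50 nM CITCO. Following 24hr incubation, fluorescence viability and luciferase luminescence were read sequentially.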

[11] = biological target: Nuclear receptor subfamily 1 group I member 3 (Homo sapiens) (UniProt Q14994); assay: qHTS for Constitutive Androstane Receptor (CAR) Agonist screened against the NCATS CANVASS Library (AID 1347373); conditions: HepG2-hCAR-CYP2B6 luciferase reporter, ONE-Glo luminescence; series mostly up to 91.4 µM
In short: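 Cells were plated and allowed to attach for 4hr, then dosed with compound in an 11-point series alongside 1.5uM PK11195. After 24hr at 37C, viability was measured fluorometrically and CAR-driven CYP2B6 reporter luminescence was recorded.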

[12] = 10-beta competent E. coli microbial cell viability qHTS against the NCATS CANVASS Library (AID 1347376); conditions: E. coli 10-beta viability, BacTiter-Glo ATP luminescence, overnight; series mostly up to 91.4 µM
In short: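 Bacterial suspension diluted to 0.2 OD was dosed with compounds, 11-point series, then held overnight at 37C. BacTiter-Glo reagent was added, and after 20 min at room temperature ATP-dependent luminescence was measured.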

[13] = DH5-alpha competent E. coli microbial cell viability qHTS against the NCATS CANVASS Library (AID 1347377); conditions: BacTiter-Glo ATP luminescence, overnight; series mostly up to 91.4 µM
In short: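 Bacteria were dispensed at 0.2 OD, then compounds were pin-transferred. Plates were incubated overnight at 37C, after which BacTiter-Glo was added and luminescence measured 20 min later.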

[14] = qHTS for H2AX Agonists against the NCATS CANVASS Library (AID 1347378); conditions: CHO-K1 H2AX phosphorylation, HTRF TR-FRET, 3 h; series mostly up to 153 µM
In short: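 TR-FRET readout (ex 320 nm, em 665/620 nm ratio) of phospho-H2AX (S139) in CHO-K1 lysates. Cells treated 3 hr at 37C with compound titration, 0.76% DMSO; lysis 30 min, antibody detection 24 hr at RT.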

[15] = qHTS for Inflammasome Signaling Inhibitors: IL-1-beta AlphaLISA screen against the NCATS CANVASS Library (AID 1347379); conditions: THP-1 LPS/ATP, IL-1B AlphaLISA secretion, 16 h; at 114 µM (top of the series)
In short: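 Secreted IL-1B from human THP-1 cells quantified by AlphaLISA 16 hr after compound addition (final up to 57.5 uM). A 1 hr compound pretreatment preceded inflammasome activation with 250 ng/mL LPS plus 1.25 mM ATP (final).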

[16] = qHTS for Antimalaria activity screened against the NCATS CANVASS Library (AID 1347380); conditions: P. falciparum Dd2 growth, SYBR Green fluorescence, 72 h; series mostly up to 57 µM
In short: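 Compounds are titrated over 11 concentrations onto Dd2 parasite cultures (0.3% parasitemia, 2.5% hematocrit). Growth over 72 h at 37C in low oxygen is measured as SYBR Green DNA fluorescence after lysis.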

[17] = Inflammasome Signaling qHTS Counterscreen: IL-1-beta AlphaLISA counterscreen against the NCATS CANVASS Library (AID 1347381); conditions: Purified IL-1beta AlphaLISA signal interference counterscreen; series mostly up to 114 µM
In short: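 Purified IL-1-beta (4 pg/well) + compound, 11-pt conc. series; acceptor beads 6 ug/mL + biotin-Ab 0.6 nM final, 1 h RT; SA-donor 24 ug/ml final, 30 min dark RT; read ex 680/em 615.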

[18] = Cytotoxicity qHTS for assessment of Hepg2 cells membrane integrity screened against the NCATS CANVASS Library (AID 1347387); conditions: HepG2 LDH release (CytoTox-ONE) fluorescence, 5 h; series mostly up to 91.4 µM
In short: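 Cells were seeded at 2000 per well and left overnight to attach. Compounds were pin-transferred to give 0.59 nM - 46 uM in an 11-point series and incubated 5 hr at 37C. CytoTox-ONE reagent was added and, after 10 min at room temperature, fluorescence (ex 560, em 590 nm) was read.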

[19] = qHTS for Activators of p53 Stress Response Pathway screened against the NCATS CANVASS Library (AID 1347388); conditions: p53RE-bla HCT-116, beta-lactamase reporter, 16 h; series mostly up to 91.4 µM
In short: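 p53RE-bla HCT-116 cells (4000/well) were plated 5 h at 37C, exposed to compounds for 16 h at 37C over an 11-point concentration series, then loaded with CCF4 for 2 h at room temperature; 460/530 nm emission ratio read.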

[20] = qHTS assay for small molecule disruptors of mitochondrial membrane potential screened against the NCATS CANVASS Library (AID 1347389); conditions: HepG2 mitochondrial membrane potential, m-MPI red/green ratio, 1.5 h; series mostly up to 91.4 µM
In short: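 Mitochondrial depolarization in HepG2 cells is scored as a falling aggregate-to-monomer fluorescence ratio after 1 hr compound exposure and 30 min staining with Mito-MPS dye at 37C, each compound tested as an 11-point titration.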

Measured: outcome

NCCc1ccc(O)cc1
inactive: [1] | [2] | [3] | [4] | [5] | [6] | [7] | [8] | [9] | [10] | [11] | [12] | [13] | [14] | [15] | [16] | [17] | [18] | [19] | [20]
